The compounds below were run against Glucose transporter (Leishmania mexicana) (UniProt O61059) (assay: ST_JUDE_LEISH: Cytotoxicity at 2uM final concentration against transgenic Leishmania Mexicana promastigotes LmGT2 that are glucose transport deficient and complemented with the L. Mexicana glucose transporter 2. Activity is measured by DNA content using SYBR green in vitro).
Assay type: functional
Compound `Cc1ccn2c(N(Cc3ccccc3)C(=O)c3ccc(Cl)c(Cl)c3)c(-c3ccccc3)nc2c1` has an inhibition of 0.79%.
`COc1cc2c(cc1OC)C(C(=O)Nc1cc(OC)c(OC)c(OC)c1)C(c1ccc(SC)cc1)N(C)C2=O` (centres undefined) gave an inhibition of 2.73%.
Work on `O=C(Cc1ccc(NC(=O)c2ccc(O)c(-c3ccc(Cl)c(Cl)c3)c2)cc1)NCc1cccc(C(F)(F)F)c1` yielded an inhibition of 1.16%.
`Cc1cc(N/N=C/c2ccccc2[N+](=O)[O-])c2cc(F)ccc2n1` showed an inhibition of 0.94%.
With `O=c1cc(NCCCN(Cc2cc3c(Cl)cc(Cl)cc3[nH]2)Cc2cc3c(Cl)cc(Cl)cc3[nH]2)[nH]c2ccccc12` the inhibition was 7.31%.
In the case of `COc1ccc(-c2cc(-c3ccc(S(C)(=O)=O)cc3)cnc2N)cn1`, the inhibition is reported as 3.66%.
Compound `Cc1cc(OCCCNc2nc(NCCc3ccc(O)cc3)nc(N3CCNCC3)n2)c(Cl)c(C)c1Cl` has an inhibition of 0.27%.
For `CCCCNC(=O)c1[nH]c2c(NC(=O)COc3ccccc3)cccc2c1-c1cccc(NC(=O)C(N)CO)c1` (centres undefined), the inhibition was 7.27%.
`CCNc1cc(C)nc(Nc2ccc(NC(=O)c3ccccc3Br)cc2)n1` gave an inhibition of 4.36%.
With `COc1c(C2CCN(CCCCNC(=O)c3cccc(-c4ccc(C(F)(F)F)cc4)c3)CC2)ccc2c1CCCC2` the inhibition was 11.1%.
For `COc1ccccc1NC(=O)Nc1cccc(-c2cccc(-c3nc4cccc(C)c4[nH]3)c2)c1`, the inhibition was -1.31%.
For `CCCNC(=O)C1Cc2c([nH]c3ccc(Br)cc23)C2(CCN(CCc3ccccc3)CC2)N1` (centres undefined), the inhibition was 1.33%.
`NCC(=O)NC12CC3CC(CC(C3)C1)C2` was tested, and the inhibition was 1.66%.
Compound `Cc1ccc(NC(=O)c2ccc3ncccc3c2)cc1OC1CCN(Cc2ccsc2)C1` (centres undefined) has an inhibition of 0.48%.
`Cc1cccc2nc(-c3ccc(-c4cccc(CN5CCCC(N)C5)c4)s3)[nH]c12` (centres undefined) showed an inhibition of 11.7%.
`O=C(Nc1ccc(OC2CCN(Cc3ccc(F)cc3)CC2)c(Cl)c1)c1ccsc1` was tested, and the inhibition was 1.51%.
In the case of `COc1cccc(C(=O)NC(C=Cc2ccccc2)c2cc(Cl)c3cccnc3c2O)c1` (centres undefined), the inhibition is reported as 2%.
In the case of `CCCN1CCN(CC(O)CNC(=O)Nc2ccc(Cl)cc2)CC1` (centres undefined), the inhibition is reported as 4.07%.
Work on `O=C(Nc1ccon1)c1cc(-c2cccnc2)nc2ccc(Cl)cc12` yielded an inhibition of 3.02%.
With `N#Cc1cccc(NC(=O)NC2CCN(CCCCCNC(=O)/C=C/c3ccc(Cl)c(Cl)c3)CC2)c1` the inhibition was 8.54%.
`CC(Cc1ccc(C(=O)OC(c2ccccc2)c2ccccc2)cc1)NCC(O)c1ccccc1` (centres undefined) gave an inhibition of -0.61%.
`O=C(/C=C/c1ccc(Cl)c(Cl)c1)NCCCCCCN1CCN(C(=O)Nc2ccc(OC(F)F)cc2)CC1` showed an inhibition of 6.38%.
`O=C(Nc1ccccc1-c1ccccc1)C1CCCN1C(=O)Nc1ccc(Cl)cc1` (centres undefined) showed an inhibition of -2.33%.
Compound `CC(=O)c1cc(N2CCCC2)ccc1N` has an inhibition of 2.09%.
Compound `Cc1cc(N2CCOCC2)nc(Nc2ccc(NC(=O)c3cccc4ccccc34)cc2)n1` has an inhibition of 5.87%.
`O=C(/C=C/C=C/c1ccc(Cl)c(Cl)c1)NCCCCCN1CCCC2CCCCC21` (centres undefined) was tested, and the inhibition was 13.2%.
For `COc1cccc(CNc2noc(-c3c(-c4ccccc4)noc3C)n2)c1OC`, the inhibition was 2.76%.
In the case of `O=C(Nc1ccc(OC2CCN(Cc3ccc(F)cc3)C2)c(Cl)c1)c1ccco1` (centres undefined), the inhibition is reported as 3.01%.
In the case of `CCCCCOc1c(CCC)cc(Cc2cnc(N)nc2N)cc1CCC`, the inhibition is reported as 4.12%.
`Cc1[nH]n(-c2cccc(Cl)c2)c(=O)c1-c1ccc(Cl)cc1` gave an inhibition of -2.07%.
`CC(C)Nc1nc(NCCc2c[nH]cn2)nc(NCc2cccc3ccccc23)n1` was tested, and the inhibition was -2.34%.
For `Cc1cc2c3c(N)nc(N)nc3ccc2n1C`, the inhibition was 5.15%.
`O=C(Nc1ccc(OC2CCN(Cc3ccccc3)CC2)c(Cl)c1)c1ccco1` was tested, and the inhibition was 8.63%.
Work on `CC(C)c1sc(-c2ccc(C(C)(C)C)cc2)nc1C(=O)NCCCN1CCCC1=O` yielded an inhibition of 1.9%.
Work on `COc1ccc(CNc2ccnc3cc(OC)ccc23)cc1` yielded an inhibition of 3.66%.
Compound `NCCCNc1nc(Nc2ccc(C(F)(F)F)cc2F)c2c(=O)[nH]ccc2n1` has an inhibition of 0.74%.
`Cc1ccc(N2C(=O)C3C(C2=O)C2(c4ccccc4)C(=O)C3(c3ccccc3)C(c3ccccc3)=C2c2ccccc2)cc1` (centres undefined) showed an inhibition of -1.83%.
`CC(C)CCNc1nc(NCc2ccccc2)c2cc(O)ccc2n1` gave an inhibition of 1.03%.
In the case of `O=C(NCc1ccccn1)C(c1cc2ccccc2o1)N1CCN(C(c2ccccc2)c2ccccc2)CC1` (centres undefined), the inhibition is reported as 2.55%.

Reference: ChEMBL document CHEMBL3433997, “St. Jude Leishmania screening dataset” (2016)
